# Test results reported in the supplement of paper PMC11732987, “Enantioselective OTUD7B fragment discovery through chemoproteomics screening and high-throughput optimisation” (Communications Chemistry, 2025).
# A number with no mark means an inactive call.
# Legend:
# Assay in all cases: log2 ratio of Biotin-Ahx-Ub-VS probe labelling (fragment/DMSO); higher = less target engagement (more negative = stronger competition), active = hit call of the paper (q ≤ 0.05, log2 ratio ≤ -1)
# Conditions in all cases: compound concentration: 200 uM; treatment time: 3 h
# ALG13 = target: T1, ALG13 (UniProt Q9NP73)
# T1 sequence (whole entry): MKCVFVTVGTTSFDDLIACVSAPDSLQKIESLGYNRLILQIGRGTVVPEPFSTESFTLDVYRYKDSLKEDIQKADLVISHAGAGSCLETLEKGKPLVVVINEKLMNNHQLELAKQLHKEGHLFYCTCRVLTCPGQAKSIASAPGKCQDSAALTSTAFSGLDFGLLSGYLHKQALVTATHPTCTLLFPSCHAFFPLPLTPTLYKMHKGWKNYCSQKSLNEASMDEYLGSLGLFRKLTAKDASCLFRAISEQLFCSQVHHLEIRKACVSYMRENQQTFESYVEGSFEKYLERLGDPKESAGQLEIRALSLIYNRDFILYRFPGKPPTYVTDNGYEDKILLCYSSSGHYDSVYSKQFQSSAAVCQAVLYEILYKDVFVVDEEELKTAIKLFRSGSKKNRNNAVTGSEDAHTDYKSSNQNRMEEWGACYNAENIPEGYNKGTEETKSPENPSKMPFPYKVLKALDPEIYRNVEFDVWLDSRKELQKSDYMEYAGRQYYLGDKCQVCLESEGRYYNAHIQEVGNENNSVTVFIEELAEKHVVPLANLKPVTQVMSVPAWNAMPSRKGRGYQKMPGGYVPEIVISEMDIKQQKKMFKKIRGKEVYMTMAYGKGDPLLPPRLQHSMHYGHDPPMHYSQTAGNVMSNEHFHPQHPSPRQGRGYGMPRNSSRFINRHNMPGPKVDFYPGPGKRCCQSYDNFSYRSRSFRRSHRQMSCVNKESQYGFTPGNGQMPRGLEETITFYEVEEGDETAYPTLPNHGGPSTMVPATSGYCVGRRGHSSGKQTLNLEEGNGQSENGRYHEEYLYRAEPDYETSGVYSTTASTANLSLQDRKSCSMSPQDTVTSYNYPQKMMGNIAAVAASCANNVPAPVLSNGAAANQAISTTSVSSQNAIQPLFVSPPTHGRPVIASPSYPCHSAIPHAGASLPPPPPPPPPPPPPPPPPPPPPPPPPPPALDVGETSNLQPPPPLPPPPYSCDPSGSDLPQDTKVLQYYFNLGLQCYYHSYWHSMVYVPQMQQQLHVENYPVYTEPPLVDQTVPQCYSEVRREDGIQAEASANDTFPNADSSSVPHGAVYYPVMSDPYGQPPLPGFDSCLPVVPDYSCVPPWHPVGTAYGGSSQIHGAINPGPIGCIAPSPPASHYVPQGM
# Method in brief: (§1)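 Triplicate samples of HEK293T lysate, 495 µg each, received fragment at 200 µM or vehicle for 3 h, followed by Biotin-Ahx-Ub-VS (0.5 µM final) for 1 h. After NeutrAvidin enrichment of labelled DUBs and LysC/trypsin digestion, peptides were run by diaPASEF LC-MS/MS. The values are average log2 fragment/vehicle ratios from global-median-normalised Spectronaut label-free quantities, tested by unpaired t-test on proteins having ≥2 unique peptides.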
# ATXN3 = ATXN3 (UniProt P54252)
# Method in brief: as §1
# BAP1 = target: T2, BAP1 (UniProt Q92560)
# T2 sequence (whole entry): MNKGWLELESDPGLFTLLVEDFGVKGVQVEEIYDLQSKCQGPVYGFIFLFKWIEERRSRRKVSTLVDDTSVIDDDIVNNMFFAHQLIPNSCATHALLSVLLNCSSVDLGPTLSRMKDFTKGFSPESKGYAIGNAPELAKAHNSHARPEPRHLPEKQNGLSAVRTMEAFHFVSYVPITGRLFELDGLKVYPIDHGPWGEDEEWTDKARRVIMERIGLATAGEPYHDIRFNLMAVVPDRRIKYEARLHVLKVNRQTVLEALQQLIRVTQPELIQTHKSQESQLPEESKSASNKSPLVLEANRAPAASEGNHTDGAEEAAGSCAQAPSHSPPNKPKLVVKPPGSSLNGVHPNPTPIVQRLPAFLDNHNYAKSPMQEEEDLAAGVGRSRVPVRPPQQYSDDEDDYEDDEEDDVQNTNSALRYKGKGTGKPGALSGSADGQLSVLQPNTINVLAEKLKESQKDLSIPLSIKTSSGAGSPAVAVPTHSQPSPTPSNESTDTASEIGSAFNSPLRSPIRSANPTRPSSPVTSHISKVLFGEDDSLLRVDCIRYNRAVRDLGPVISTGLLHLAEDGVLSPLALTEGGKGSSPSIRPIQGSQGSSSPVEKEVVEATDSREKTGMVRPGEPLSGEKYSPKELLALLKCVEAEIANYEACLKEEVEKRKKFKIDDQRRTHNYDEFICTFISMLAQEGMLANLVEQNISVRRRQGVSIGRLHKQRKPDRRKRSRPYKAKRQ
# Method in brief: as §1
# EIF3F = EIF3F (UniProt O00303)
# Method in brief: as §1
# EIF3H = EIF3H (UniProt O15372)
# Method in brief: as §1
# FAM105A = target: T3, FAM105A (UniProt Q9NUU6)
# T3 sequence (whole entry): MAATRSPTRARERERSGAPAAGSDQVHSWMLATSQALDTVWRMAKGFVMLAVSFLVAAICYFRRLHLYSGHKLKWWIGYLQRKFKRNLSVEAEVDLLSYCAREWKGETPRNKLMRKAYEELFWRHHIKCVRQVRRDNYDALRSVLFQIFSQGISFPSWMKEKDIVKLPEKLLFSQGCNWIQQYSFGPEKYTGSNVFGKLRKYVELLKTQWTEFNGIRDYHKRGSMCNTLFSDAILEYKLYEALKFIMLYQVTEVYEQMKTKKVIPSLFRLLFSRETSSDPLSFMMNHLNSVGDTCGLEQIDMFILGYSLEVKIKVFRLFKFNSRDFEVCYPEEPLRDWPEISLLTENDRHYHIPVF
# Method in brief: as §1
# OTUB1 = OTUB1 (UniProt Q96FW1)
# Method in brief: as §1
# OTUD4 = target: T4, OTUD4 (UniProt Q01804)
# T4 sequence (whole entry): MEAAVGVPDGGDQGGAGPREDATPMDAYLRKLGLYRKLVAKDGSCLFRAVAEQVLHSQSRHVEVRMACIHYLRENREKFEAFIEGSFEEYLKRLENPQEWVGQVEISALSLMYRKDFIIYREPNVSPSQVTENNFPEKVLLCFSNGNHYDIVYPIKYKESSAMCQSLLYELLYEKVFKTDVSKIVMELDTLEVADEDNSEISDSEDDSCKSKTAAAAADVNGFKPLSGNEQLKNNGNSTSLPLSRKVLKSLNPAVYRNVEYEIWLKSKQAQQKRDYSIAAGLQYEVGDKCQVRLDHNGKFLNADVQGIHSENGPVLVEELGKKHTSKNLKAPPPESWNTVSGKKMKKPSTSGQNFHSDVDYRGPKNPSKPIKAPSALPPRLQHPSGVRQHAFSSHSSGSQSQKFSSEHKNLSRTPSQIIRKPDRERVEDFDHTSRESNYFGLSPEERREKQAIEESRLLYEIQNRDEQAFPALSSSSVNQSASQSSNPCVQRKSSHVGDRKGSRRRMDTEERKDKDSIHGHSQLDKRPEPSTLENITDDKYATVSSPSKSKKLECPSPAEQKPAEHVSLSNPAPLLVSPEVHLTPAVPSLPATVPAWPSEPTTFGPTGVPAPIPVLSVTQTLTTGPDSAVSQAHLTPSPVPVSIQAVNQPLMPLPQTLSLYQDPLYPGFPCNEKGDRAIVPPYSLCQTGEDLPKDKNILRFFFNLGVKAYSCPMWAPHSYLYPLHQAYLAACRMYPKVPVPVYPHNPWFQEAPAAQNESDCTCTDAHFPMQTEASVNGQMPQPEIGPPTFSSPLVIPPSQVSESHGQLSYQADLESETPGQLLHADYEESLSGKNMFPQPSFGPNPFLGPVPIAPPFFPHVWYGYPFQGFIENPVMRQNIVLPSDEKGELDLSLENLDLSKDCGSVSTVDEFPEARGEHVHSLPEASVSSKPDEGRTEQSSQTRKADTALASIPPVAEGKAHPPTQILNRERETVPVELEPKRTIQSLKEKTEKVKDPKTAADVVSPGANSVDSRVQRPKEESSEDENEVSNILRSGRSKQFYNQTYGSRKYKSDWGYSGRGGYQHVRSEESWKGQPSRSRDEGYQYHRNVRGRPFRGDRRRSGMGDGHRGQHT
# Method in brief: as §1
# OTUD5 = target: T5, OTUD5 (UniProt Q96G74)
# T5 sequence (whole entry): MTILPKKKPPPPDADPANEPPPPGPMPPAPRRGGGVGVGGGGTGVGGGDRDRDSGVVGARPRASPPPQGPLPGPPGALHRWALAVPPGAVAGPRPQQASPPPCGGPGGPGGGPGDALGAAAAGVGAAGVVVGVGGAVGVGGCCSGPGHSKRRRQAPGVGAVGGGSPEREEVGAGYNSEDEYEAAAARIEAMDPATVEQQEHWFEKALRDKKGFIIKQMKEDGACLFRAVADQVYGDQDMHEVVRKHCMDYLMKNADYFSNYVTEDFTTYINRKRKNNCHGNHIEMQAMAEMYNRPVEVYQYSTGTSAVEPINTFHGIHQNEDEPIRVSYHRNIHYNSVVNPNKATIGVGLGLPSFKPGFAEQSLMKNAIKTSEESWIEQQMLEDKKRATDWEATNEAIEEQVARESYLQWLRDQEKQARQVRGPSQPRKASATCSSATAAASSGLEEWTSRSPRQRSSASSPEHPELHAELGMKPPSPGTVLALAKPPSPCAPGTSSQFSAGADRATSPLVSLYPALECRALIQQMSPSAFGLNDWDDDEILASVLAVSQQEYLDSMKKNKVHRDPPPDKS
# Method in brief: as §1
# Chain of EIF3H (O15372 whole entry): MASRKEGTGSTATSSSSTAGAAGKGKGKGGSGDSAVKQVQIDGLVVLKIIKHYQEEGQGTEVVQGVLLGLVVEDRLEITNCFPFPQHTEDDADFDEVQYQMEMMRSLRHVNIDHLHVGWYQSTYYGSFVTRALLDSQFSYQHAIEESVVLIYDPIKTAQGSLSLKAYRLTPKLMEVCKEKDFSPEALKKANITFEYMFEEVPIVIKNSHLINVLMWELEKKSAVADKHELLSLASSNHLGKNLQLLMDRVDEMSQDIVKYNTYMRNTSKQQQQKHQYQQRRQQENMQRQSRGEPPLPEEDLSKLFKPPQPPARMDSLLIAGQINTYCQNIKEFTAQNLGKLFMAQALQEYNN
# Chain of OTUB1 (Q96FW1 whole entry): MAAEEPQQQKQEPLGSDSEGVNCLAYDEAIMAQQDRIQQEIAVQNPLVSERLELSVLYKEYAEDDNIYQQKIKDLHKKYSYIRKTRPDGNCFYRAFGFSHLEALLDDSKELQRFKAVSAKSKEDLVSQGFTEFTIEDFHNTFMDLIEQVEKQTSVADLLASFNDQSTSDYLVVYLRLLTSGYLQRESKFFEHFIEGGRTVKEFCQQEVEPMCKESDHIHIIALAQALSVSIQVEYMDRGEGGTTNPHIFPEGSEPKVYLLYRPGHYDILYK
# Chain of ATXN3 (P54252 whole entry): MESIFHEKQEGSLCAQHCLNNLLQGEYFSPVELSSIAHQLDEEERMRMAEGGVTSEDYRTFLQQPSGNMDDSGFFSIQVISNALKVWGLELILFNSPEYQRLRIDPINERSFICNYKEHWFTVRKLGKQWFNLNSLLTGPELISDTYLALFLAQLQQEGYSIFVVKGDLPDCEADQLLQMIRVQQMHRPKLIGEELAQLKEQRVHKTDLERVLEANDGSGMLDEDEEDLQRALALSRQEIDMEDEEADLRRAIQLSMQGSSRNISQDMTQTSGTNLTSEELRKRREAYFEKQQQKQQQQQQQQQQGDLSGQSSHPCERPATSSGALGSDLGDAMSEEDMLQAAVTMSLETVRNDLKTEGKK
# Chain of EIF3F (O00303 whole entry): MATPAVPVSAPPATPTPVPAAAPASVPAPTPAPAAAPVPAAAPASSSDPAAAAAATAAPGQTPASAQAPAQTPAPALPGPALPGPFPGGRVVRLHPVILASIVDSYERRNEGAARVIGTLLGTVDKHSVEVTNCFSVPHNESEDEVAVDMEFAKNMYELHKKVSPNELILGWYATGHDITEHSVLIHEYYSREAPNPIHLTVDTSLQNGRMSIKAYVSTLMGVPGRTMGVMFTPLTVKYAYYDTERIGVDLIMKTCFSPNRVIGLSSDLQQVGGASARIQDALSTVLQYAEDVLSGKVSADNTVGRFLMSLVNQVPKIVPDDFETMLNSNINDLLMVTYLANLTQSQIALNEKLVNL
SMILES,log2 ratio of Biotin-Ahx-Ub-VS probe labelling (ALG13),log2 ratio of Biotin-Ahx-Ub-VS probe labelling (ATXN3),log2 ratio of Biotin-Ahx-Ub-VS probe labelling (BAP1),log2 ratio of Biotin-Ahx-Ub-VS probe labelling (EIF3F),log2 ratio of Biotin-Ahx-Ub-VS probe labelling (EIF3H),log2 ratio of Biotin-Ahx-Ub-VS probe labelling (FAM105A),log2 ratio of Biotin-Ahx-Ub-VS probe labelling (OTUB1),log2 ratio of Biotin-Ahx-Ub-VS probe labelling (OTUD4),log2 ratio of Biotin-Ahx-Ub-VS probe labelling (OTUD5)
Cl.O=C(CCl)NCCc1ncc(F)cc1F,0.103,-0.404,-1.21 (active),-0.289,0.21,0.131,-0.111,-0.506,-0.474
COc1ccc(-c2csc(NC(=O)CCl)n2)cc1,-0.0925,-0.907,-2.94 (active),-0.0557,0.443,-0.207,-0.0658,-0.702,-0.997
O=C(CCl)Nc1cccc(NC(=O)c2ccccc2)c1,0.117,0.278,-3.32 (active),-0.291,0.304,-0.516,-0.202,0.39,-0.0636
Cc1cccc2nc(CCNC(=O)CCl)cn12.Cl,-0.496,-0.436,-0.904,-0.438,-0.726,-0.0367,-0.236,-0.21,-0.495
Cc1cc(C(=O)NC2CCN(C(=O)CCl)CC2)no1,0.0715,-0.572,-0.339,-0.05,0.0609,0.133,-0.0459,-0.297,-0.298
O=C(CN1CCN(C(=O)CCl)CC1)Nc1cccc(F)c1,-0.606,-0.412,-0.967,-0.00546,0.149,0.21,-0.291,-0.422,-0.511
Cc1cccc(NC(=O)[C@@H]2CCCN2C(=O)CCl)n1,0.103,-0.532,-0.719,-0.372,0.0856,0.18,-0.512,-0.432,-0.514
NS(=O)(=O)c1ccc(Cl)c(NC(=O)CCl)c1,-0.591,-0.697,-4.06 (active),-0.117,0.198,0.226,-0.37,-2.55 (active),-1.72 (active)
O=C(CCl)N1CC2(CCOCC2)C1,-0.597,-0.356,-0.382,0.0073,0.061,-0.00776,-0.183,-0.122,-0.493
O=C(CCl)NCCC1COCCO1 (stereo unspecified),-0.267,-0.282,-1.01 (active),-0.44,0.24,-0.278,-0.233,-0.214,-0.165
CC1Cc2ccccc2N1C(=O)CCl (stereo unspecified),-0.0487,-0.989,-0.55,-0.355,0.0594,-0.0636,-0.626,-0.544,-0.957
O=C(CCl)N(C1=CCCCC1)C1CC1,0.101,-0.0892,-0.204,-0.311,0.314,0.173,-0.159,0.037,-0.182
Cc1nc(-c2cccc(NC(=O)CCl)c2)cs1,0.3,-0.742,-3.5 (active),-0.303,0.167,0.000667,-0.0946,-0.305,-0.539
Cc1cccc(NC(=O)CCl)c1C,0.138,-0.243,-3.21 (active),-0.272,0.00998,0.19,0.0184,-0.0599,-0.394
